Data published in the supplement of paper PMC11417369.
± gives the standard deviation of the averaged measurements. Whole data set: some 25,000 sequences, median “ln(normalized median fluorescence intensity)” near 10, cut for the highest 2% near 12. The sample as a whole holds a higher share of the highest values than the screen did.

test system: PfAP2-G AP2 domain (GST-tagged); test: gcPBM binding intensity (ln(normalized median fluorescence intensity)); higher = stronger DNA binding
Method in brief: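 An Agilent 4 × 180k array of primer-extended double-stranded 36-bp intergenic genomic probes, with negative controls, was incubated for 1 h with GST-tagged P. falciparum DNA-binding domains expressed in E. coli. Alexa488 anti-GST antibody detected bound protein, scanned at 488 nm. Binding intensity is the highest Masliner-normalised natural-log median intensity across replicate spots of either probe orientation.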

Row | Sequence | gcPBM binding intensity (ln)
1 | TCACTATAATAATTTACACACATTTTAAGAAAATGG [CACACA_site5867] | 10 ± 0.18
2 | TTATTTATTTATATAGTGCAATAAACACATAAATAG | 10.1 ± 0.26
3 | ATATATATGTGTAAAAGTACATATATTTTGAAATAT [XGTACX_site4024] | 11.2 ± 0.79
4 | TTTATTAAAACAAAATGTACACACATATAATTTAAT [XGTACX_site1637] | 11.2 ± 0.68
5 | TATATATATTTATACACACAAACATAATACTACTTA [CACACA_site2022] | 10.3 ± 0.22
6 | TATATATATATTATATGTACACATTTGTGAATTATT [XGTACX_site5848] | 11.5 ± 0.85
7 | TATTCATATTTAAAGGTGCAATATTTATTTTGTACA | 10.2 ± 0.18
8 | AAATTTAGTAAAAAATGTACGTAAAATGTAAAATAT [XGTACX_site1314] | 11.5 ± 0.73
9 | ACTATTTTCTTCAAAACATGCACCACATAAACATAA [TGCATGCA_site200] | 10.6 ± 0.51
10 | GTATTCATGCTAAAGGTGCAATAATTTTTATAATAA [GTGCAC_site9603] | 10.2 ± 0.21
11 | TATATCTACTACACACGTACACAAAATAAGATACCT [XGTACX_site7886] | 11.5 ± 0.97
12 | AACGATATCTGTACTACACACATTATGTCATCCTAT [CACACA_site5374] | 11.8 ± 1.1
13 | TCTATAAAGGAATATACACACATATATATATATATA [CACACA_site410] | 9.9 ± 0.32
14 | AAGATAAAATTATGTAGTACAAAAAAAAATAAAAAA [XGTACX_site139] | 11.7 ± 0.91
15 | TTGTATTATTAAATTATAAAACCTATAATTATGGAT [GTGCAC_negctrl_site340] | 9.68 ± 0.099
16 | AAAACATATTTTAAAAGTACTTGAAAAAAAATTTTC [XGTACX_site3940] | 11 ± 0.56
17 | GCTTAATACAGAATAACACACAAAATAAATAAATAA [CACACA_site4041] | 10 ± 0.12
18 | TATATAATATATTTATGTACGTATTTAAAAATTTAT [XGTACX_site160] | 11.6 ± 0.98
19 | TTTATATGTATTAAGTGTACACATATAATGTGTTTT [XGTACX_site4890] | 11.6 ± 0.87
20 | TATATATACATATACACACACACACCGATATATATA [CACACA_site8706] | 10.1 ± 0.26
21 | AATTTGTTAATATTTTGTACACATAATATAAAAACA [XGTACX_site2224] | 11.3 ± 0.89
22 | TGGCACTAAAAAAATAAACACACAGATTTATATAAT [CACACA_site8386] | 9.81 ± 0.18
23 | TTACATGTAAAAGGTACACACATTATGTATACAAAT [CACACA_site1117] | 11.4 ± 0.88
24 | AAAAAAAAAAAAAAAAGTACACAAATTTTAAAAATT [XGTACX_site3006] | 11.6 ± 0.88
25 | AATGTACACCCACCCACACACAAACAAATATATATA [CACACA_site5521] | 11.4 ± 0.92
26 | AGAAAATTAAAAAGAACACACAAATATATATATAAT [CACACA_site5896] | 10.045 ± 0.007
27 | TAATAATAAAAAATACGTACATATTATTTATATATG [XGTACX_site853] | 11.4 ± 0.76
28 | ATTTTTATTAAAATATGTACGTATTTTACTCATACA [XGTACX_site5330] | 11.6 ± 0.8
